Rows were chosen to be rich in hits. Some 3.3% of all compounds tested hit in one or more screens of this group.
AmpC no deterg = AmpC beta-lactamase inhibition without detergent. P00811. AmpC nitrocefin hydrolysis, absorbance 480 nm, 0.0001% Triton. Potency, µM (series often up to 57.1 µM), usual class: inhibitors. actives 0.52% (n = 330,000); also: nearly all actives have a fitted effect of over 20% in size
Target sequence (P00811 whole entry, looked up): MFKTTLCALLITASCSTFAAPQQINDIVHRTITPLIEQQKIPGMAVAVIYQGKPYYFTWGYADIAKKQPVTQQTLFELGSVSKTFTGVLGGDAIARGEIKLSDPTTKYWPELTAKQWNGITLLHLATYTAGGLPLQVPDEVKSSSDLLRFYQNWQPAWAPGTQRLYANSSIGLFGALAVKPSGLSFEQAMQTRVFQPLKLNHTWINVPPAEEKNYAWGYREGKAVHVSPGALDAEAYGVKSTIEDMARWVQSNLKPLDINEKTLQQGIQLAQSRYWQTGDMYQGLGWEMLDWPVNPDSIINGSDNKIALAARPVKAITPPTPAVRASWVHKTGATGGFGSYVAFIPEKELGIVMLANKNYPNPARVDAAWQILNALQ
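20 mM phosphate pH 7.0 + 0.01% (detergent screen) or 0.0001% Triton X-100; 5.3 nM AmpC reagent; cpd preinc 15 min RT; nitrocefin (800 uM stock) to start; A480 q20 s × 4 min; Activity was normalised to no-enzyme and no-compound control wells.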
Sm TGR inh = inhibitors of Schistosoma mansoni thioredoxin glutathione reductase; Q962Y6; purified TGR, DTNB reduction, TNB absorbance 405 nm; Potency, µM (series often up to 114 µM), hits mostly inhibitors; actives 3% (n = 360,000); AID 485364; also: nearly all actives have a fitted effect of over 60% in size
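First, TGR (20 nM dispensed) and NADPH were mixed with compound. Second, a 15 min room-temperature incubation followed. Third, further NADPH and then DTNB were added to start the reaction. Finally, TNB absorbance was monitored kinetically.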
AmpC inh detg = blocks E. coli AmpC beta-lactamase in detergent assay; AID 485294; Potency, µM (doses to about 114 µM), usual class: inhibitors; AmpC hydrolysis of nitrocefin, absorbance 480 nm, 0.01% Triton; actives 0.041% (n = 370,000); also: nearly all actives have a fitted effect of over 25% in size
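20 mM phosphate pH 7.0 + 0.01% (detergent screen) or 0.0001% Triton X-100; 5.3 nM AmpC reagent; cpd preinc 15 min RT; nitrocefin (800 uM stock) to start; A480 q20 s × 4 min; Activity was normalised to no-enzyme and no-compound control wells.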
Large screens that a line does not name were inactive. Calls follow the shape of the dose curve; as a rule, active = well fitted curve in the direction sought with a large enough effect; inconclusive = small, poorly fitted or top-dose-only effect, or another doubt; inactive = no such curve, though single readings can be large; an effect the other way counts as inactive or inconclusive.

COc1ccc(N)cc1-n1c(C)ccc1C	Sm TGR inh 16µM
COC(=O)c1cc(NCc2ccc3c(c2)OCO3)ccc1N1CCOCC1	Sm TGR inh 50.1µM, AmpC inh detg inconclusive
CCOc1cc(C(c2c(C)[nH][nH]c2=O)c2c(C)[nH][nH]c2=O)cc([N+](=O)[O-])c1O	none
O=C(N/N=C/c1ccco1)c1cccc(N2Cc3ccccc3C2)c1	Sm TGR inh 3.55µM
CN(Cc1ccco1)C(=O)C1CCN(c2nnc(-n3cccc3)s2)CC1	AmpC inh detg inconclusive
CCOC(=O)c1cc2c(=O)n3ccccc3nc2n(Cc2ccco2)c1=NC(=O)c1cccc(C)c1	none (no result: AmpC no deterg)
Cc1cc(O)c(C(C[N+](=O)[O-])c2ccc(Cl)cc2)c(=O)o1 (stereo not drawn)	Sm TGR inh inconclusive
O=C(Nc1nc2ccccc2n1CCOc1ccccc1)c1ccco1	none
Cc1ccc(-n2ncc3c(NC4CCCCC4)ncnc32)cc1	none (no result: AmpC no deterg)
Cc1ccc(S(=O)(=O)CCC(=O)Nc2ccccc2N2CCCC2)cc1	none
COc1ccccc1CNC(=O)CN1N=C(c2ccccc2)CCC1=O	none (no result: AmpC no deterg)
COc1ccccc1/C=C/C(=O)OCCN1C(=O)c2ccccc2C1=O	none
CC(C)c1ccc2oc(-c3cc(NC(=O)c4cccnc4)ccc3Cl)nc2c1	none (no result: AmpC no deterg)
Cc1nnc(NC(=O)c2cc(-c3ccco3)nc3ccccc23)s1	Sm TGR inh 7.94µM
Cn1c(=O)c2c(nc3n2CC(O)CN3c2ccc(O)cc2)n(C)c1=O (stereo not drawn)	Sm TGR inh 20µM
Clc1ccc(-c2nnc3sc(-c4ccccn4)nn23)cc1	none
Cc1ccc(NCC(=O)c2ccccc2)cc1Cl	AmpC no deterg 0.316µM
Cc1ccc(S(=O)(=O)CCC(=O)Nc2sccc2C(N)=O)cc1	none (no result: Sm TGR inh, AmpC inh detg)
CCOC(=O)NNc1ccc2nonc2c1[N+](=O)[O-]	Sm TGR inh 16µM
O=C1NC2(CCC3(CC2)OCCO3)NN1c1ccccc1	none
CCCOc1ccc(N2C(=O)CC(SCCN)C2=O)cc1 (stereo not drawn)	Sm TGR inh 35.5µM
COCCNc1oc(/C=C/c2ccc(F)cc2)nc1S(=O)(=O)c1ccccc1	Sm TGR inh 32µM
O=Cc1ccc(-c2ccccc2OC(F)(F)F)o1	none
CCOC(=O)c1ccc(OCC2c3cc(OC)c(OC)cc3CCN2C(=O)c2ccc(S(=O)(=O)N3CCCC3)cc2)cc1 (stereo not drawn)	none (no result: AmpC no deterg)
O=[N+]([O-])/C(=C\Nc1ccccc1)S(=O)(=O)c1ccccc1	Sm TGR inh 40µM, AmpC inh detg inconclusive
COC(=O)c1ccc(N2C(=O)CC(N(C)Cc3ccccc3)C2=O)cc1 (stereo not drawn)	none
O=C(CSc1ccc(-c2ccco2)nn1)NCc1ccccc1	Sm TGR inh 35µM
N#CCC(=O)c1ccccc1Oc1ccc(Cl)cc1	AmpC no deterg 3.98µM, AmpC inh detg inconclusive
COc1cccc(NC(=O)Cn2c(=O)n(-c3ccccc3)c(=O)c3c4c(sc32)CCCC4)c1	none (no result: AmpC no deterg)
Cc1c(Cl)cccc1NC(=S)NCc1ccco1	Sm TGR inh inconclusive
COc1ccc([N+](=O)[O-])cc1NC(=O)/C=C/C(=O)O	none
Cc1nc(=S)c2ccccc2[nH]1	none
O=C(Nc1nnc(-c2ccccc2Cl)s1)c1ccccc1F	Sm TGR inh 28.2µM
Cc1ccc2nc(Cl)c3nnnn3c2c1	Sm TGR inh 1.41µM
Cc1ccc(S(=O)(=O)Nc2nc(C)c(C(=O)NN)s2)cc1	AmpC no deterg inconclusive, Sm TGR inh 70.8µM
COc1cccc(CNC(=O)CCc2c(C)c3ccc(O)c(C)c3oc2=O)c1	none (no result: AmpC no deterg)
O=C(Nc1ccc(OCc2cc(=O)n3ccccc3n2)cc1)c1ccccc1Cl	none (no result: AmpC no deterg)
O=C(NCC(c1ccco1)N1CCOCC1)c1ccc([N+](=O)[O-])cc1 (stereo not drawn)	Sm TGR inh 4µM
Brc1ccc(-c2nn3c(-c4ccncc4)nnc3s2)o1	AmpC inh detg inconclusive
CC(C)(C)c1ccc(C(=O)NC(=S)NCc2ccco2)cc1	Sm TGR inh inconclusive
c1coc(-c2nc(-c3ccco3)c(-c3ccco3)nc2-c2ccco2)c1	Sm TGR inh 0.708µM, AmpC inh detg inconclusive
CCc1ccccc1-n1c2c(cc(-c3nc(-c4ccc(Cl)cc4)cs3)c1=O)C(=O)CC(C)(C)C2	none (no result: AmpC no deterg)
CC1=C(C(=O)OCC2CCCCC2)C(c2ccc(Cl)cc2)CC(=O)N1 (stereo not drawn)	none (no result: AmpC no deterg)
CCOC(=O)Nc1sc(NS(=O)(=O)c2ccc(C)cc2)nc1C	Sm TGR inh inconclusive
COc1ccc(C2C(=O)N(C3CCC(C)CC3)CC(=O)N2CCC2=CCCCC2)cc1OC (stereo not drawn)	none (no result: AmpC no deterg)
COc1cc(NC(=O)CCn2nc(C)c(S(=O)(=O)N3CCCCC3)c2C)cc(OC)c1OC	none (no result: AmpC no deterg)
COc1ccc(N/C=C(\[N+](=O)[O-])S(=O)(=O)c2ccccc2)cc1	Sm TGR inh inconclusive
C=CCOn1c(=O)c(-c2ccc(OC)cc2)[n+]([O-])c2ccccc21	AmpC inh detg inconclusive
COc1cccc(C2CC(=O)Nc3c2c(=O)n(C)c2nc4ccccc4n32)c1 (stereo not drawn)	none (no result: AmpC no deterg)
COC(=O)c1ccc(NC(=O)CN(Cc2ccccc2)S(=O)(=O)c2ccc(Cl)cc2)cc1	none (no result: AmpC no deterg)
O=c1c(-c2ccco2)[n+]([O-])c2ccccc2n1OCc1ccccc1	Sm TGR inh 10µM
O=C(CSc1ccc(-c2ccco2)nn1)NCc1ccc(Cl)cc1	Sm TGR inh 16µM
COc1ccc(OCc2ccc(-c3nc(C#N)c(N4CCC(C(N)=O)CC4)o3)o2)cc1	none (no result: AmpC no deterg)
O=C1CC(Nc2ccc(N3CCOCC3)cc2)C(=O)N1c1cccc(C(F)(F)F)c1 (stereo not drawn)	Sm TGR inh 28.2µM
CCN(CC)CCN1C(=O)C(=O)/C(=C(/O)c2ccc(OC)cc2)C1c1ccco1 (stereo not drawn)	Sm TGR inh 39.8µM
CCN1CCN(c2oc(/C=C/c3ccc(OC)c(OC)c3)nc2C#N)CC1	none (no result: AmpC no deterg)
CN1OC[C@@H]2COc3ccc4ccccc4c3[C@@H]21	AmpC inh detg inconclusive
c1ccc(OCCn2c(-c3ccco3)nc3ccccc32)cc1	Sm TGR inh 8.9µM
Cc1cc(C)c2c(=O)cc(C(=O)Nc3sc4c(c3C#N)CCCC4)oc2c1	none (no result: AmpC no deterg)
Cc1ccc(NC(=S)Nc2cccc(-c3n[nH]c(=S)o3)c2)cc1	Sm TGR inh 12.6µM
COC(=O)/C=C1/S/C(=N/NC(=O)c2ccc(Cl)cc2Cl)NC1=O	Sm TGR inh 17.8µM
CC(N=Cc1cccc(O)c1O)c1ccccc1 (stereo not drawn)	Sm TGR inh 5.62µM, AmpC inh detg inconclusive
CCC(=O)N1CCc2cc(S(=O)(=O)NC(Cc3ccccc3)C(=O)Nc3ccc(C)cc3)ccc21 (stereo not drawn)	none (no result: AmpC no deterg)
CCN(Cc1ccccc1)C(=O)C1CCC(CNS(=O)(=O)c2ccc3c(c2)CCCC(=O)N3)CC1 (stereo not drawn)	none (no result: AmpC no deterg)

Screening data from PubChem.
